Data published in PubChem BioAssay AID2685 (National Center for Advancing Translational Sciences (NCATS), 2010).
Screen size: about 320,000 compounds; about 2,100 (0.66%) were called active. About 53% were inconclusive and are not listed. This is one part of a sample in which actives are shown more often than they occur. Calls follow the shape of the dose curve; as a rule, active = well fitted inhibition curve with a large enough effect in the signal ratio, with a control signal flat (not every such curve was filed as active); inconclusive = small, poorly fitted or top-dose-only effect, or effect the other way, or a change in a side signal; inactive = flat fitted curve, though single readings scatter; the % refers to the signal ratio.

Assay: qHTS Assay for Lipid Storage Modulators in Drosophila S3 Cells;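 as to cell number change: cells counted by Cell Tracker Red CMTPX staining in the red channel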
Details: BODIPY lipid droplet fluorescence, 18-24 h, cells fed with added oleic acid; cell number change: measured here: cell count max response; series mostly up to 46.1 µM
Summary of the method: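 Drosophila S3 cells loaded with oleic acid (400 uM, as added) and compounds at several concentrations; lipid droplets imaged by 488-nm laser-scanning cytometry, 500–530 nm intensity and object ratio to cell channel. Percent activity normalized to 20 uM Triacsin C.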
Potency is read from the fitted curve at half-maximal effect.

Structure (SMILES) | Potency | cell number change [%]
CCOc1ccccc1N(CC(=O)Nc1ccccc1C(=O)N1CCCC1)S(C)(=O)=O | inactive | -13.5
O=C(Nc1ccc(N2CCN(C(=O)c3ccco3)CC2)cc1)c1ccco1 | inactive | 25.3
CC(C)CC(=O)Nc1ccc(C(=O)CN2CCC(C)CC2)cc1 | inactive | 11.5
CC(Oc1cc2oc(=O)c3c(c2cc1Cl)CCC3)C(=O)NCCCN1CCCC1=O (centres undefined) | 1.64 µM (active) | -19.6
O=C(COC(=O)CCc1c[nH]c2ccccc12)Nc1cc([N+](=O)[O-])ccc1Cl | inactive | 17.2
O=C(c1ccccc1)N1CCN(CC(O)COC2CCCCC2)CC1 (centres undefined) | inactive | 4.36
COc1ccc(C)cc1NC(=O)C1CCCN(S(=O)(=O)c2cccc3nonc23)C1 (centres undefined) | inactive | –
Cc1ccc(C)c(N(CC(=O)NC2CCCCC2)C(=O)c2snc(C(N)=O)c2N)c1 | inactive | -26.2
COC(=O)c1c(NC(=O)c2ccoc2C)sc(C)c1C | inactive | 20.9
C=CCN1C(=O)/C(=C\c2ccc(Cl)cc2)N=C1SCC(=O)NC1CCCCC1 | inactive | 1.87
CCC1Sc2ccc(S(=O)(=O)CCC(=O)NCc3ccc(C)o3)cc2NC1=O (centres undefined) | inactive | -1.81
CCC(C)N(C(=O)Cn1nnc(-c2ccc(F)cc2)n1)C1CCS(=O)(=O)C1 (centres undefined) | inactive | 8.11
CCN(Cc1ccccc1)Cc1cccc([N+](=O)[O-])c1 | inactive | –
Cc1cc(C)c(OCC(=O)Nc2ccc3c(c2)OCO3)cc1C | inactive | –
O=C(CCc1c[nH]c2ccccc12)N1CCCCCCC1 | inactive | -19.1
CC(C)C(NC(=O)C12CC3CC(CC(C3)C1)C2)C(=O)N/N=C/C1=C(N2CCOCC2)C(=C\c2cccc([N+](=O)[O-])c2)/CC1 (centres undefined) | inactive | 9.26
CN(C)S(=O)(=O)c1ccc2c(c1)/C(=C/c1cc3c([nH]1)CCCC3)C(=O)N2 | 5.17 µM (active) | 2.43
Cc1nc(C(C)NC(=O)CCc2nnc(-c3ccsc3)o2)cs1 (centres undefined) | inactive | -5.47
O=C1CN(C(=O)COC(=O)Cc2ccsc2)c2ccccc2N1 | inactive | 4.09

Structure (SMILES) | Potency | cell number change [%]
CC(NC(=O)COC(=O)CCN1C(=O)C2CC=CCC2C1=O)c1ccc(Br)cc1 (centres undefined) | 9.2 µM (active) | 1.69
C/C(=N\O)C(=O)Nc1ccccc1 | inactive | 5.48
COc1ccc(-c2nnn(CC(=O)N3CCN(c4ccc(F)cc4)CC3)n2)cc1 | inactive | 0.734
NC(=NCc1ccco1)NC(=O)c1ccccc1 | 20.6 µM (active) | 21.8
Cc1ccc(C=Nc2ccccc2C(N)=O)o1 | inactive | -8.21
Cc1cc(C)nc(CCNC(=O)C2CCC(=O)N(Cc3ccccc3F)C2)n1 (centres undefined) | inactive | 14.5
Cc1ccc(S(=O)(=O)Cc2ccc([N+](=O)[O-])cc2)cc1 | inactive | -6.56
CCOC(=O)c1c(C)nc2c3ccccc3ccn12 | inactive | -20.3
CCCCCCCCCCCCS[C@H]1CS(=O)(=O)C[C@@H]1O | inactive | -8.76
CC1CN(S(=O)(=O)c2cccc(C(=O)Nc3ccccc3N3CCCCC3)c2)CC(C)O1 (centres undefined) | 23.1 µM (active) | -19.1
CN(C)C(=O)c1cc(C(=O)c2c(F)cccc2F)c[nH]1 | inactive | -8.76
CSCC[C@H](NC(=O)Nc1cccc(C(F)(F)F)c1)C(=O)O | 14.6 µM (active) | -1.65
Cc1ccc(C(C)C)c(OCC(=O)Nn2c(C)nc3ccccc3c2=O)c1 | inactive | –
O=c1c([N+](=O)[O-])c(O)c2cccc3c2n1CCC3 | inactive | -0.265
COc1ccc(CNC(=O)c2ccc3c(c2)NC(=O)C(C)S3)cc1 (centres undefined) | inactive | -2.51
COc1ccc(OCCCC(=O)Nc2cc([N+](=O)[O-])ccc2C)cc1 | 14.6 µM (active) | -3.49
COC(=O)c1ccc2c(=O)n(CCCCCC(=O)NC(C)C)c(=O)[nH]c2c1 | inactive | –
Cc1ccc(S(=O)(=O)N2CCN(C3CCN(Cc4ccccc4)CC3)CC2)cc1 | inactive | -12.2
COc1ccc(CCNC(=O)CSc2c[nH]c3ccccc23)cc1OC | inactive | 5.06

Structure (SMILES) | Potency | cell number change [%]
CC(=O)OCCc1c(C)nc2nc[nH]n2c1=O | 29.1 µM (active) | -16.2
CC1CCN(C(=O)CN(Cc2ccc(F)cc2)S(C)(=O)=O)CC1 | inactive | -15.4
CCn1c(SCC(=O)c2ccccc2)nc2c(c1=O)SC(C)C2 (centres undefined) | inactive | –
COc1ccc(-c2csc(NC(=O)c3cccc(N4C(=O)CCC4=O)c3)n2)cc1C | inactive | -26.1
CC(=O)Cc1nsc(NC(=O)c2ccc(-c3cc(Cl)ccc3Cl)o2)n1 | inactive | 15.1
CC(C)Nc1ccc(C(CC(N)=O)NC(=O)Cc2cccc3ccccc23)cc1[N+](=O)[O-] (centres undefined) | inactive | 1.26
O=C1O/C(=C\C(=O)N2CCOCC2)c2ccccc21 | inactive | 1.94
N#C/C(=C\c1cccc([N+](=O)[O-])c1)c1nnc2n1CCCCC2 | 4.11 µM (active) | –
O=C(Nc1ccc(Oc2cccnc2)cc1)C1CCN(Cc2cccc(Cl)c2)CC1 | inactive | 27.9
COc1ccc(CCNC(=O)COC(=O)c2sc(C)nc2C)cc1 | inactive | 13.9
CC(C)(C)c1ccc(C(=O)N2CCC3(CC2)NCCc2[nH]cnc23)cc1 | inactive | 22.1
Cc1cc(NS(=O)(=O)c2ccc3c(c2)OCCO3)no1 | inactive | 5.55
Cc1ccc(-c2nc(C#N)c(NCCN3CCCCC3)o2)cc1 | inactive | 1.25
CCC(CC)C(=O)NCCc1ccc(F)cc1 | 25.9 µM (active) | 0.621
CCCCNC(=O)CC1Nc2ccccc2NC1=O (centres undefined) | inactive | –
Cc1ccc2nsnc2c1NC(=O)c1ccc([N+](=O)[O-])o1 | 18.4 µM (active) | 0.87
COc1cccc(C(=O)Nc2cccc(NC(C)=O)c2)c1 | inactive | -21
CCOC(=O)C1=C(C)N=c2s/c(=C/c3ccc(OCC(=O)O)cc3)c(=O)n2C1c1ccc(OC)cc1OC (centres undefined) | 11.6 µM (active) | -12.6
